These results are taken from PubChem BioAssay (NCI).

Assay [1] is described as follows: NCI Yeast Anticancer Drug Screen. Data for the rad50 strain (AID 155).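 Note: 0% = growth of vehicle-only cultures of the same strain.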 The following applies: S. cerevisiae rad50 strain growth inhibition; at 50.0 µM; active compounds read high. An outline of the steps: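 Relative growth inhibition (compound vs vehicle) was measured in yeast with a defined repair-gene alteration.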
A short description of assay [2]: NCI Yeast Anticancer Drug Screen. Data for the mec2-1 strain (AID 157). The following applies: S. cerevisiae mec2-1 strain, at 50.0 µM, active compounds read high. An outline of the steps: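 Vehicle-treated cultures served as reference for growth inhibition of compound-exposed mec2-1 yeast.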
The nature of assay [3]: NCI Yeast Anticancer Drug Screen. Data for the sgs1 mgt1 strain (AID 161).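 Note: 0% = growth of cultures given vehicle only.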 The following applies: S. cerevisiae sgs1 mgt1 strain, at 50.0 µM, active compounds read high. An outline of the steps:
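Inhibition of yeast growth, normalised to vehicle-treated controls, is reported for a strain bearing genetic alterations in DNA damage repair.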

A short description of assay [4]: NCI Yeast Anticancer Drug Screen. Data for the cln2 rad14 strain (AID 165).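 Note: 0% = growth equal to vehicle treated cultures.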 The following applies: S. cerevisiae cln2 rad14 strain, at 50.0 µM, active compounds read high. An outline of the steps: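 Each compound was tested on cln2 rad14 yeast. Inhibition of growth was calculated against vehicle-exposed controls.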
Assay [5] can be described thus: NCI Yeast Anticancer Drug Screen. Data for the bub3 strain (AID 167). The conditions noted are these: S. cerevisiae bub3 mutant strain, at 50.0 µM, active compounds read high. An outline of the steps: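 Screening used yeast with an engineered genetic alteration affecting cell cycle control. Compound-exposed cultures were compared with vehicle cultures, and reduced growth was taken as inhibition.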

Assay [6] can be described thus: NCI Yeast Anticancer Drug Screen. Data for the mlh1 rad18 strain (AID 175). The conditions noted are these: S. cerevisiae mlh1 rad18 strain growth inhibition; at 50.0 µM; active compounds read high. An outline of the steps:
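Vehicle-treated cultures served as the reference for growth inhibition in a yeast strain carrying DNA damage repair alterations exposed to each compound.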

The panel holds about 79,000 compounds, 15% with a hit somewhere; the sample as a whole holds those more often. A number with no mark means an inactive call. Activity calls are given as the source filed them. Cut-off read from the data, not from the text of the source: active = growth inhibition above about 70%; inactive = the rest.

`O=c1c2n[nH]nc2nc2n1CC(c1ccccc1)S2` (stereo not given): the growth inhibition in assay [1] is -73.7%; in assay [2], -77%; in assay [3], -15.6%; in assay [4], -3.2%; in assay [5], -16.2%; in assay [6], -20.9%.
In the case of `COC(=O)C(=C(C)C)S(=O)c1ccccc1` (stereo not given), the growth inhibition is -9.85% in assay [1]; 1.4% in assay [2]; -3.55% in assay [3]; -16% in assay [4]; -13.6% in assay [5]; 3.45% in assay [6].
As to `O=c1cc(CNC2CC3CCC2C3)[nH]c(=O)[nH]1` (stereo not given), the growth inhibition in assay [1] was 7.35%; in assay [2], -1.2%; in assay [3], -4.25%; in assay [4] it was -3.45%; in assay [5], 0.2%; in assay [6] it was -0.2%.
Turning to `O=[N+]([O-])c1ccccc1N/N=C/c1ccccc1`, the growth inhibition in assay [1] was -10.2%; in assay [2], 7.1%; in assay [3], 2.6%; in assay [4], -65.9%; in assay [5] it was 8.35%; in assay [6], 10.8%.
With `CCc1nc(N)nc(N)c1-c1ccc2nn(-c3ccccc3)[n+]([O-])c2c1`, the growth inhibition in assay [1] was 4.25%; in assay [2], 10.8%; in assay [3] it was 20%; in assay [4] it was 14.8%; in assay [5], 14%; in assay [6] it was 4.85%.
As for `O=C1CN(C(=O)c2ccccc2)C(=S)N1`, the growth inhibition is 22.5% in assay [1]; 6.7% in assay [2]; 11.7% in assay [3]; -17.9% in assay [4]; 4.75% in assay [5]; 4.5% in assay [6].
As for `CC(=O)Nc1c(Cl)cc(N)cc1Cl`, the growth inhibition is 9.35% in assay [1]; -23.4% in assay [2]; 2.3% in assay [3]; 9.85% in assay [4]; -16.4% in assay [5]; 4.3% in assay [6].
For the molecule `Clc1ccc(N2C(c3ccccc3)=N[C@@H](N3CCOCC3)[C@@H]2N2CCOCC2)cc1`, the growth inhibition in assay [1] is -13.2%; in assay [2] it was -15.9%; in assay [3], -9.95%; in assay [4], -30.9%; in assay [5] it was -1.5%; in assay [6], -4.7%.
For `CCOC(=O)C1=C(C)N(NC(=O)Nc2ccccc2)C2(N)N(NC(=O)Nc3ccccc3)C(C)=C(C(=O)OCC)C12C(=O)OCC` (stereo not given), the growth inhibition in assay [1] is -28.1%; in assay [2] it was -44.5%; in assay [3] it was -42%; in assay [4], -20.7%; in assay [5] it was -7.6%; in assay [6] it was -15.8%.
Regarding `O=[n+]1c2ccccc2n([O-])c2cn(-c3ccccc3)c(-c3ccccc3)c21`, the growth inhibition in assay [1] was 73.5% (active); in assay [2], 67.4%; in assay [3] it was 88.3% (active); in assay [4] it was 80.5% (active); in assay [5], 46.9%; in assay [6], 89.2% (active).
Consider `CC1(C)OC2C(COC(=O)c3ccc([N+](=O)[O-])cc3)OC(NC(=O)N(CCCl)N=O)C2O1` (stereo not given), for which the growth inhibition was -34.4% in assay [1]; -21.2% in assay [2]; -20.9% in assay [3]; -11.2% in assay [4]; -36.5% in assay [5]; 81.5% (active) in assay [6].
For the molecule `COc1cc2c3c(c1OC)C1(C=CC(=O)C=C1)CC3NCC2` (stereo not given), the growth inhibition in assay [1] was -45.9%; in assay [2], -4.8%; in assay [3], -8.5%; in assay [4], -10.1%; in assay [5], -18.9%; in assay [6], -45.6%.
In the case of `O=[N+]([O-])c1ccc(S(=O)(=O)N/N=C/c2cccc3ccccc23)cc1`, the growth inhibition in assay [1] is 6.6%; in assay [2], -1.25%; in assay [3], 17.1%; in assay [4], -15.8%; in assay [5], -0.3%; in assay [6], 19.8%.
As to `NC(N)=NC1CCc2ccccc2C1` (stereo not given), the growth inhibition is 4.4% in assay [1]; -2.85% in assay [2]; -4% in assay [3]; -5.1% in assay [4]; -0.6% in assay [5]; -5.1% in assay [6].
With `C=C(C)CS(=O)(=O)O`, the growth inhibition is -0.15% in assay [1]; 3.45% in assay [2]; 1.85% in assay [3]; -13.1% in assay [4]; 3.35% in assay [5]; 1.65% in assay [6].
`CCOc1ccc(C(=O)CCC(=O)Nc2ccc(Br)cc2)cc1`: the growth inhibition in assay [1] is 13.1%; in assay [2] it was 5.8%; in assay [3], 13.1%; in assay [4] it was -7.3%; in assay [5], 8.75%; in assay [6], 20.4%.
Consider `NC(=O)c1nc2ccccc2nc1Nc1ccc(Cl)cc1Cl`, for which the growth inhibition in assay [1] was 29%; in assay [2] it was 10.2%; in assay [3], 7.55%; in assay [4], -0.9%; in assay [5], 13%; in assay [6] it was 23.2%.
Consider `O=C(OCCc1ccccc1)C(O)c1ccccc1` (stereo not given), for which the growth inhibition is 11.3% in assay [1]; -6.05% in assay [2]; 3% in assay [3]; 10.7% in assay [4]; 6.6% in assay [5]; -1.3% in assay [6].
Consider `COC(=O)c1cc(-c2cccnc2)[nH]c(=O)c1C#N`, for which the growth inhibition in assay [1] was -5.4%; in assay [2] it was -36.6%; in assay [3], -39.9%; in assay [4] it was -15.7%; in assay [5], -9.7%; in assay [6], -14.2%.
For the molecule `COc1ccccc1NC(=O)C1=C(C)NC(C)=C(C(=O)Nc2ccccc2OC)C1c1ccco1`, the growth inhibition was -4.8% in assay [1]; -8.65% in assay [2]; 20.4% in assay [3]; 4.3% in assay [4]; 29.4% in assay [5]; -11.9% in assay [6].
